Bfl-1 A1 inh – inhibitors of the anti-apoptotic protein A1, read as caspase activation; caspase activation, % (concentration not given with the values); 330,000 tested, 0.066% active; AID 2462; MEF A1-2A-BIM cells, Caspase-Glo 3/7 luminescence, 3 h; percent of clofoctol response, vehicle zero;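 active = over half of replicate activation scores above 10%, or exactly half above 10 with the replicate mean above 10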
SUMO Mot1 rescue – inhibitors of SUMOylation pathway: yeast Mot1-301 growth rescue | S. cerevisiae Mot1-301 growth rescue, ATP luminescence, 38.5C; percent above DMSO median, 100 means doubled | growth rescue, % at 18.8 µM | 320,000 tested, 1% active | AID 2716;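 active = every valid replicate shows activation above 250% relative to neutral control wells; inactive = the rest, any valid replicate at or below 250%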;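 note: OY570 slx delta 5 strain wells were the positive control but not used for scaling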
NLRP3 yeast inh – inhibitors of NALP3 inflammasome in yeast; Yeast reconstituted NLRP3/ASC/caspase-1, beta-gal luminescence, 24 h; 330,000 tested, 0.39% active; AID 2825; inhibition, % at 10 µM;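 active = inhibition of 50% or more; inactive = inhibition below 50%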;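 note: plate controls were induced DMSO wells for no effect and uninduced yeast grown without galactose for full effect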
NALP1 inh – blocks the NALP1 inflammasome reconstituted in yeast; S. cerevisiae NALP1/ASC/caspase-1 growth, X-gal OD620, 72 h; inhibition, % at 10 µM; 280,000 tested, 0.61% active; AID 2071; in the data active = inhibition mostly above about 24%, no sharp cut-off; inactive = mostly below about 32%
CHT allo act – allosteric activators of human choline transporter CHT; AID 488977; 310,000 tested, 0.49% active; CHT-expressing cells, membrane potential dye, choline EC20; stronger effect = higher value; LV-AA mutant CHT in HEK293 cells; B-score at 10 µM;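 active = initial fluorescence not abnormally high and integrated response B-score, plate-corrected, over 3 SD above library mean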
Target sequence (Q9GZV3 whole entry, looked up): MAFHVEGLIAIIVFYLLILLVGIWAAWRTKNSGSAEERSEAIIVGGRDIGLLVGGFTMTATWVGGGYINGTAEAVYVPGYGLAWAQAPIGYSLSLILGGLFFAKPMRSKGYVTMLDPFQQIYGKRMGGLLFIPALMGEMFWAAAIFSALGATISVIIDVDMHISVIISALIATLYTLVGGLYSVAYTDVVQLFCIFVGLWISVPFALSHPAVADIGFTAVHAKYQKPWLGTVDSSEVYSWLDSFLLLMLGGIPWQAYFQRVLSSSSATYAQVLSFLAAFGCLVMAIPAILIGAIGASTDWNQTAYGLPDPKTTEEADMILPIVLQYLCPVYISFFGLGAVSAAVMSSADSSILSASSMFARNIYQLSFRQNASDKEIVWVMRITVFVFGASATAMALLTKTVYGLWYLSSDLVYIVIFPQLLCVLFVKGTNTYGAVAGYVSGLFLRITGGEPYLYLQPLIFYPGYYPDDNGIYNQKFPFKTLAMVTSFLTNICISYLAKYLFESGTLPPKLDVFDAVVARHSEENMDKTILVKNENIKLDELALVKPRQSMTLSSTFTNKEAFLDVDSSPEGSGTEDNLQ
CHT block – human CHT choline transport inhibition. 310,000 tested, 0.86% active. CHT-expressing cells, membrane potential dye, choline response; stronger effect = lower value. B-score at 10 µM;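 active = B-score over 3 SD under the library average, and starting fluorescence ratio not unusually high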;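 note: choline stimulus applied at its EC90 after an EC20 pre-addition; B-score computed on integrated fluorescence ratio after choline addition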
CHT activ conf – confirmation of human choline transporter (CHT) activators; shares compounds with CHT allo act; CHT-expressing cells, membrane potential dye fluorescence (FDSS); % of choline EC20–EC90 response window; HEK293 expressing CHT LV-AA mutant; choline added at its EC20; activation, % at 10 µM; AID 504833; 2,500 tested, 91% active;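 active = primary screen active, with duplicate mean activation above negative control mean plus 3 SD, cut at about 11% in these data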
HEK293 MP dye – counter-screen for CHT activators: effect in parental HEK293 cells; AID 623908; shares compounds with CHT allo act; 2,500 tested, 62% active; ratio readout change at 10 µM, hits read low; membrane potential dye fluorescence (FDSS); measured after EC20 choline addition;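 active = duplicate-averaged ratio beyond 3 SD from buffer wells, up or down, though filed actives are nearly all decreases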
Active calls of the source: *; i = inactive; nt = no result shown. Most compounds without a hit are left out; they make up all but 3% or so of the library.

SMILES	Bfl-1 A1 inh	SUMO Mot1 rescue	NLRP3 yeast inh	NALP1 inh	CHT allo act	CHT block	CHT activ conf	HEK293 MP dye
O=C(CSc1nc(-c2ccccc2)cc(=O)[nH]1)Nc1ccc(F)c(F)c1	1.1	18.4	14.1	18.2	i	i	nt	nt
O=C(Nc1cc(Cl)ccc1-n1cncn1)c1cc(F)c(F)c(F)c1F	-1.0	42.9	10.8	nt	i	i	nt	nt
Cc1cc(C)n2[nH]c(=O)c(N=Nc3ccc(S(N)(=O)=O)cc3)c2n1	0.8	10.2	18.4	-19.6	9.18*	i	70.4*	-80.6*
O=C(CNC(=O)c1ccc(Cl)cc1)NCCCn1ccnc1	0.2	3.0	0.7	-32.8	i	i	nt	nt
CCOc1ccccc1-c1nc(-c2ccc(NC(=O)Cc3ccc(OC)cc3)cc2)no1	0.1	12.9	33.1	6.5	i	i	nt	nt
CCC(=O)Nc1cccc(-c2cn3ccccc3n2)c1	-0.3	-13.8	7.9	25.9	i	i	45.0*	-41.5*
COc1ccc(C(C)=O)cc1CSc1nncn1C	0.2	1.5	10.9	-2.8	i	i	nt	nt
COc1ccc(S(=O)(=O)N2CCN(C(=O)c3ccc4ccccc4n3)CC2)cc1	-0.3	-13.9	22.0	nt	nt	nt	nt	nt
CCN1CCN(c2ccc(S(=O)(=O)N3CCCCC3)cc2NC(=O)Cc2ccc(OC)cc2)CC1	0.6	-6.9	2.3	29.0	i	i	39.5*	-35.8*
Nc1nnnn1CC(=O)N/N=C/c1ccccn1	0.5	-9.0	8.8	11.2	i	i	nt	nt
Cc1ccc(-c2c(C(=O)N(C)Cc3ccccc3)oc(=O)c3ccccc23)cc1	1.3	235.4	9.4	24.2	i	i	32.5*	i
Cc1ccc(N2C(=O)c3ccccc3NC2c2ccccc2O)cc1 (configuration not stated)	-4.1	-16.1	-2.7	11.5	i	i	nt	nt
CC[C@@H](C)[C@H](CN[C@H](CNC)C(C)C)NC[C@@H](C)c1ccc(CC(C)C)cc1	0.2	-5.3	31.2	12.0	i	i	0.4	i
COc1cc(-c2noc(C)c2C(=O)NCCCN2CCOCC2)cc(OC)c1OC	0.2	5.6	5.9	nt	nt	nt	nt	nt
Cc1cc(OC(C)C(=O)NCCCn2ccnc2)c2c(C)cc(=O)oc2c1 (configuration not stated)	0.2	0.5	3.1	11.5	i	i	44.7*	-39*
NS(=O)(=O)c1ccc(CCNC(=O)c2ccc3ccccc3n2)cc1	0.2	-5.9	-3.8	-2.0	i	i	nt	nt
COc1ccc(C(C)=O)cc1CSc1nc2ccccc2c(=O)n1-c1ccccc1C	-0.6	-9.3	6.9	38.4	i	i	24.6*	i
Cc1nc(NCCN2CCOCC2)c2oc3ccccc3c2n1	1.3	-19.2	5.1	15.5	i	i	nt	nt
Cc1ccc(C(=O)NCC2CCCN2S(=O)(=O)c2cccs2)cc1C (configuration not stated)	0.3	-1.3	14.1	nt	i	i	nt	nt
Cc1cc(N2CCOCC2)nc2ccc(NC(=S)NCCC(C)C)cc12	0.6	27.2	10.9	-1.0	i	i	19.2*	-25.3*
O=C1CN(S(=O)(=O)c2cccc(Br)c2)CCN1	0.1	-1.6	-1.4	nt	nt	nt	nt	nt
O=C(NCC(c1ccco1)N1CCCC1)c1cc(S(=O)(=O)N2CCOCC2)ccc1Cl (configuration not stated)	0.1	2.2	13.5	nt	nt	nt	nt	nt
CCC(CC)=NNc1cccc([N+](=O)[O-])c1	-0.7	0.2	4.6	13.3	i	i	nt	nt
O=C(CN1CCN(C(=O)CN2C(=O)NC3(CCCC3)C2=O)CC1)Nc1cccc(F)c1	1.9	18.7	-2.3	nt	nt	nt	nt	nt
Cc1c2c(n3c(nc4ccccc43)c1C#N)N(CCN(C)C)CC2	-0.5	-27.0	15.6	23.3	7.14*	i	42.1*	-69.8*
Cc1cc(=O)oc2c(C)c(OCC(=O)NCCCn3ccnc3)ccc12	-0.1	-2.8	0.3	8.0	i	i	58.2*	-51.5*
O=C(NC(CC(=O)N1CCCC(C(F)(F)F)C1)c1ccccc1)c1ccccc1Cl (configuration not stated)	0.4	-27.9	13.3	1.4	i	i	nt	nt
O=C(NNc1ccc(Cl)cc1)C1CCC1	0.1	224.8	14.2	-2.9	i	i	14.5*	i
COC(=O)C1=C(C)N(Cc2ccccc2)C(=NCC(C)C)N[C@H]1c1ccccc1	-1.4	-10.0	17.2	3.3	i	i	34.9*	i

Assay outcomes from PubChem BioAssay.
